Screening data as filed in PubChem BioAssay.
KCNQ2 pot: KCNQ2 (rat) channel potentiation | CHO-K1 KCNQ2, FluxOR thallium flux fluorescence; active compounds read high | hit rate 0.54% among 310,000 | B-score at 10 µM | O88943 | AID 2239;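 active = fluorescence ratio B-score at least 3 SD of library B-scores, with initial fluorescence B-score within 3 of them, cut at about 5.3 in these data; same plate scores as AID 2156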;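 note: B-score of peak minus minimum over baseline fluorescence ratio after K+ and Tl+ stimulus; positive B-score means potentiation of KCNQ2 with more thallium influx and brighter signal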
Target sequence (O88943 whole entry, looked up): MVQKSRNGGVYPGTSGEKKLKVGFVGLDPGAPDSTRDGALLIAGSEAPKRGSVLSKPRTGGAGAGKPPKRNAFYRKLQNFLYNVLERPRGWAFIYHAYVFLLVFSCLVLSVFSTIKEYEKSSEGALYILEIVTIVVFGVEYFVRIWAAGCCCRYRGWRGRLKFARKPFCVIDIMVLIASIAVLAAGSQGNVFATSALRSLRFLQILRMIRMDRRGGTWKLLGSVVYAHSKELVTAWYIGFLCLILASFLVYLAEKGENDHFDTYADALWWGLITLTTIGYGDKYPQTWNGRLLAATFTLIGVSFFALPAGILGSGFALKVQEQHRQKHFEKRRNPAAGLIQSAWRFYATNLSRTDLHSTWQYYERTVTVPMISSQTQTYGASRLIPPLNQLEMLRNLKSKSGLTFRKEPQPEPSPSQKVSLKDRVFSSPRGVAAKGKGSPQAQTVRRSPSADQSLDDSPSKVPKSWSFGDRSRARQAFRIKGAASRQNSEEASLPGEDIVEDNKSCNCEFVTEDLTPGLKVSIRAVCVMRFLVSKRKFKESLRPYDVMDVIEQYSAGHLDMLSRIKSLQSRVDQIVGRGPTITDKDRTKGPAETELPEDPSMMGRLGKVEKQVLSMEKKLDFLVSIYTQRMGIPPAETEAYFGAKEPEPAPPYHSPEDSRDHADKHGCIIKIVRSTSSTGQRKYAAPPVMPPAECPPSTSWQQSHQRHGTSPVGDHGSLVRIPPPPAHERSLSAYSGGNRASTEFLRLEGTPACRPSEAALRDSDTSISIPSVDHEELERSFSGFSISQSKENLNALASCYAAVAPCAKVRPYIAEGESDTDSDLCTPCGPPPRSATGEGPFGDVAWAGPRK
KCNQ2 inh: blocks the rat KCNQ2 potassium channel; O88943; AID 2156; CHO-K1 KCNQ2, FluxOR thallium flux, 20 min; active compounds read low; B-score at 10 µM; hit rate 1.1% among 310,000;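 active = fluorescence ratio B-score at most minus 3 library SDs, with starting brightness B-score within 2 library SDs, cut at about -5.5 in these data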
Numbers stand for hits; - = inactive; . = not tested or not shown. Hits are enriched below; roughly 1.6% of the tested compounds scored in any of these assays.

SMILES	KCNQ2 pot	KCNQ2 inh
Cc1cccc(N(C(=O)c2csnn2)C(C(=O)NCc2ccccc2)c2ccc(C)o2)c1 (configuration not stated)	.	-
CCN(CC)S(=O)(=O)c1cc(C(=O)OCC(=O)NC2CCCc3ccccc32)ccc1C (configuration not stated)	-	-7.7
COc1ccc(C)cc1Nc1n[n+](-c2ccccc2)c(-c2ccc(C(=O)O)cc2)s1	-	-
Cc1c([N+](=O)[O-])cnc(Sc2ccccc2)c1[N+](=O)[O-]	.	-
CC(=C/c1ccccc1)/C=N/Nc1nc(N2CCCCC2)nc(N2CCCCC2)n1	.	-
CCCCN(CCCC)C(=O)C1(P(=O)(c2ccccc2)c2ccccc2)CCC1	-	-6.2
O=c1cc(N2CCCCC2)c(-c2ccccc2)nn1Cc1ccc(Cl)cc1Cl	-	-7.7
O=C(CSCc1ccc(Br)cc1)NCCc1ccccc1	-	-5.5
CC(=O)c1cccc(NC(=O)C(OC(=O)c2ccccc2NS(=O)(=O)c2cccs2)c2ccccc2)c1 (configuration not stated)	.	-
CN(C(=O)Cn1c(=O)oc2cc(S(=O)(=O)N3CCCC3)ccc21)C1CCCCC1	-	-
C=C1SC(=Nc2ccccc2Cl)N(C(=O)c2sc3ccccc3c2Cl)C1(C)C	-	-5.78
Cc1ccc(C(=O)N/C(=C\c2cn(C)c3ccccc23)C(=O)N2CCOCC2)cc1	-	-6.28
CCCc1nc(SCC(=O)Nc2ccccc2)c2c(=O)n(C)c(=O)n(C)c2n1	-	-
CCNc1nc(NC(C)(C)C)nc(N2CCCCC2)n1	.	-
COc1ccc([N+](=O)[O-])cc1/C=N/NC(=O)CNC(=O)C(c1ccccc1)c1ccccc1	-	-6.06
O=C1NC2(CCCCCCC2)C(=O)N1Cc1ccc(F)cc1	.	-
O=C(CN1CCN(Cc2ccccc2)CC1)N1CCCc2ccccc21	-	-
COc1cccc(/C=N/NC(=O)CSc2ccccc2C)c1O	9.4	-
Cn1cc(S(=O)(=O)NCc2ccc3c(c2)OCO3)c(C(F)(F)F)n1	.	-
CCN(CC)C(=O)CCNS(=O)(=O)c1ccc(C)cc1	-	-
O=C(O)C1CCN(S(=O)(=O)c2ccc(N3CCCC3C(=O)O)c([N+](=O)[O-])c2)CC1 (configuration not stated)	.	-
O=C(OCc1ccccc1)c1cccc(-c2nnc(-c3ccccc3)o2)c1	-	-6.3
CCC1(c2ccccc2)NC(=O)N(CC(=O)NCCN2C(=O)S/C(=C\c3cccnc3)C2=O)C1=O (configuration not stated)	.	-
CCCn1c(=O)c(C(=O)NCc2ccncc2)c(O)c2ccccc21	-	-
COc1cc(C)c(C)cc1S(=O)(=O)NC1CC(C)(C)NC(C)(C)C1	.	-
SMILES	KCNQ2 pot	KCNQ2 inh
Cc1onc(-c2c(Cl)cccc2Cl)c1C(=O)Nc1nccs1	.	-
N#Cc1cccc(NC(=O)CNc2cccc(S(=O)(=O)N3CCCCC3)c2)c1	.	-
CCCN1CCC(NCC(C)c2ccccc2)CC1 (configuration not stated)	-	-
CCCc1ccc(OCc2ccc(C(=O)O)o2)c(OC)c1	-	-
Cc1cccc(N(C)S(=O)(=O)c2ccc(-c3cnc(C4CC4)o3)cc2)c1	-	-9.89
COc1ccc(CNC(=O)C2CCC(CNc3nc(=S)[nH]c4ccccc34)CC2)cc1 (configuration not stated)	-	-
C[C@@H](C(=O)NCc1ccccn1)[C@H]1C[C@]1(C)[C@H](NC(=O)OCc1ccccc1)c1ccccc1	-	-6.7
CCCc1cc(=O)oc2cc(C)cc(OCC(=O)Nc3cccnc3)c12	-	-
Cc1cc(C)c(S(=O)(=O)NCc2nc3nc(C)cc(C)n3n2)c(C)c1	.	-
C[C@@H](CSc1ccccc1)CN1CC[C@H](C(C)(C)C)CCC1=O	-	-7.21
COc1ccc(CCNC(=O)CCc2ccsc2)cc1OC	-	-
CCN1C(=O)N[C@@H](c2ccccc2)[C@@H](C(=O)OC)[C@H]1C	-	-
O=C(COC(=O)c1cccc(Br)c1)NCCc1ccccc1	-	-5.7
Cc1occc1C(=O)NNC1=CC(=O)CC(C)(C)C1	.	-
COc1ccccc1N1CCN(C(=O)c2cc3c(s2)-c2ccccc2OC3)CC1	.	-
CC(=O)N1CCN(C2=Nc3cccc4cccc2c34)CC1	.	-
C=CCOn1c(-n2nc(C)cc2C)nc2ccccc2c1=O	.	-
O=C(CSCc1ccc(Cl)cc1)NCCSCc1ccco1	-	-6.4
NC(=O)CC(NC(=O)Cc1ccc(Cl)cc1)c1ccc(N2CCC(Cc3ccccc3)CC2)c([N+](=O)[O-])c1 (configuration not stated)	.	-
O=C1ON=C(c2ccccc2)/C1=C\c1ccco1	.	-
O=c1c(C=NCCN2CCNCC2)c(-c2ccccc2)[nH]n1-c1ccc([N+](=O)[O-])cc1	-	-7
O=C(/C=C/c1ccc(Cl)cc1)N1CCN(c2c(Cl)cccc2[N+](=O)[O-])CC1	.	-
COc1cccc(N2CC(O)Cn3c2nc2c3c(=O)[nH]c(=O)n2C)c1 (configuration not stated)	.	-
COC(=O)c1sccc1-n1cccc1C(=O)C(=O)N1CCOCC1	-	-
Cc1ccc(S(=O)(=O)N2Cc3ccccc3CC2C(=O)Nc2ccc3c(c2)OCO3)cc1 (configuration not stated)	-	-5.64
SMILES	KCNQ2 pot	KCNQ2 inh
Cc1cc(C)c(NC(=O)C2CCCCN2C)c(C)c1 (configuration not stated)	.	-
COc1ccc(CN(CCC(c2ccc(F)cc2)C2CCOC(C)(C)C2)C(=O)c2ccco2)cc1 (configuration not stated)	-	-5.78
CCOC(=O)N1CCN(CCC(=O)Nc2ccc(C)cc2)CC1	-	-
COc1ccc2nc(SC(C(=O)c3ccccc3)c3ccccc3)nc(C)c2c1 (configuration not stated)	-	-5.6
Cc1ccc(C(=O)COc2cc(O)c3c(=O)cc(-c4ccccc4)oc3c2)cc1	.	-
O=C1C2C(c3ccccc3)CC=CC2[C@H](c2ccc(C(F)(F)F)cc2)N1Cc1ccccc1 (some centres not stated)	-	-7.8
CC(C)c1nc(SCC(=O)N2CCN(c3ccccc3)CC2)c2c(=O)n(C)c(=O)n(C)c2n1	6.2	-
CCc1cc(C(=O)OC)c(NC(=O)CN2CCN(C(=O)c3ccco3)CC2)s1	-	-
CCOC(=O)C(C)Sc1ncc(OC)c(Sc2ccc(Cl)cc2)n1 (configuration not stated)	-	-8
COC(=O)C1CCCN1C(=O)C12CC3CC(CC(C3)C1)C2 (configuration not stated)	.	-
O=C1OCC(c2ccccc2)=C1c1ccccc1	-	-
COc1ccccc1CNc1cc(CSc2ccc(Cl)cc2)nc(C)n1	-	-6.11
COc1cccc(/C=N/n2c(SC)nnc2-c2ccccc2)c1OC	.	-
Cc1cc(C)c2nc(N(CCN(C)C)C(=O)c3ccc4ccccc4c3)sc2c1	-	-6.02
CC(c1cccs1)N(Cc1ccco1)C(=O)Nc1ccc(Cl)c(Cl)c1 (configuration not stated)	-	-13
CNC(=O)COc1coc(CN2CCN(c3ccc(F)cc3)CC2)cc1=O	-	-
Nc1cccnc1Oc1ccc(F)cc1	-	-
